# What was measured:
# Experiment in all cases: PBM binding z-score (relative to random genomic background probes); higher = stronger binding; sequences stand for … in GC…GCGATTGACAGCGTAGAATGAAGG
# [1] = tested on: FXR:RXRa (NR concentration 270 nM, RXRa partner concentration 90 nM)
# How it was run: (§1)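 Binding z-scores were set against random background probes. The data came from custom Agilent 4×180K protein-binding microarrays carrying double-stranded probes with 34-nt variable regions, incubated 1 h with ligand-free nuclear receptor dimers. Partner-specific antibodies detected binding, and scanned fluorescence was regression-normalized.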
# [2] = tested on: LXRa:RXRa (NR concentration 270 nM, RXRa partner concentration 90 nM)
# How it was run: as §1
# [3] = tested on: LXRa homodimer (NR concentration 270 nM)
# How it was run: as §1
# [4] = tested on: LXRb:RXRa (NR concentration 270 nM, RXRa partner concentration 90 nM)
# How it was run: as §1
# [5] = tested on: LXRb homodimer (NR concentration 270 nM)
# How it was run: as §1
# [6] = tested on: PPARa:RXRa (NR concentration 270 nM, RXRa partner concentration 90 nM)
# How it was run: as §1
# [7] = tested on: PPARg:RXRa (NR concentration 180 nM, RXRa partner concentration 90 nM)
# How it was run: as §1
# [8] = tested on: PPARg:RXRa 270nM:90nM, anti-RXR (NR concentration 270 nM, RXRa partner concentration 90 nM)
# How it was run: as §1
# [9] = tested on: PPARg:RXRa 30nM:10nM, anti-RXR (NR concentration 30 nM, RXRa partner concentration 10 nM)
# How it was run: as §1
# [10] = tested on: PPARg:RXRa 90nM:30nM, anti-RXR (NR concentration 90 nM, RXRa partner concentration 30 nM)
# How it was run: as §1
# [11] = tested on: PPARg:RXRa DBDmut IVT, anti-RXR (DBD mutation: RXRa K156A/R161A, NR concentration 270 nM, RXRa partner concentration 90 nM)
# How it was run: as §1
# [12] = tested on: PPARg:RXRa IVT, anti-PPARg (NR concentration 270 nM, RXRa partner concentration 90 nM)
# How it was run: as §1
# [13] = tested on: PPARg DBDmut:RXRa IVT, anti-PPARg (DBD mutation: PPARg1 K132A/R137A, NR concentration 270 nM, RXRa partner concentration 90 nM)
# How it was run: as §1
# [14] = tested on: PPARg DBDmut IVT, anti-PPARg (DBD mutation: PPARg1 K132A/R137A, NR concentration 270 nM)
# How it was run: as §1
# [15] = tested on: PPARg homodimer (NR concentration 180 nM)
# How it was run: as §1
# [16] = tested on: PXR:RXRa (NR concentration 270 nM, RXRa partner concentration 90 nM)
# How it was run: as §1
# [17] = tested on: PXR homodimer (NR concentration 270 nM)
# How it was run: as §1
# [18] = tested on: RARa:RXR (NR concentration 270 nM, RXRa partner concentration 90 nM)
# How it was run: as §1
# [19] = tested on: RARa homodimer (NR concentration 270 nM)
# How it was run: as §1
# [20] = tested on: RARb:RXRa (NR concentration 270 nM, RXRa partner concentration 90 nM)
# How it was run: as §1
Sequence,PBM binding z-score [1],PBM binding z-score [2],PBM binding z-score [3],PBM binding z-score [4],PBM binding z-score [5],PBM binding z-score [6],PBM binding z-score [7],PBM binding z-score [8],PBM binding z-score [9],PBM binding z-score [10],PBM binding z-score [11],PBM binding z-score [12],PBM binding z-score [13],PBM binding z-score [14],PBM binding z-score [15],PBM binding z-score [16],PBM binding z-score [17],PBM binding z-score [18],PBM binding z-score [19],PBM binding z-score [20]
CAAACTAGGTCACGAAATGTCAAAGTCGAATGAC,4.45,5.4,1.06,3.49,0.702,5.42,9.32,7.56,6.2,7.61,8.65,9.32,6.88,5.58,3.3,2.74,0.475,3.64,1.83,4.39
ACTTACGGGTCAACGAGGTTATAGAACGCGTATA,6.52,5.29,0.693,4.56,0.433,5.87,5.23,5.55,2.2,4.21,3.53,4.42,1.71,1.43,1.66,5.08,2.8,4.99,0.996,4.35
TGAATGAGGTTAAACATCAGGGAACGTGGCGTCG,3.51,2.57,-0.0319,1.69,-0.0141,3.88,2.33,2.74,1.06,1.93,2.85,2.57,1.51,0.325,0.272,1.7,-0.296,2.29,0.112,2.13
GCTTGTAGATCAAGGTTAAGCAAGACTAAGCTAA,0.263,0.428,-0.624,0.0406,-0.925,1.77,1.05,1.94,0.405,1.6,1.5,1.36,-0.46,-0.377,0.0849,0.191,-0.43,1.07,-0.348,0.844
TCATATAGGTAAACAGGTGTAAGTCCGTAAGTTA,0.827,0.785,-0.0064,0.69,-0.189,1.41,1.35,2.56,3.79,3.09,3.98,2.97,1.63,0.913,1.12,0.63,0.672,0.946,1.32,0.512
ACTATTAGTTCAGACGAGGGCAACCGATAGGTTG,1.07,1.31,0.305,0.453,0.271,0.817,0.621,0.191,-0.0108,0.00845,0.264,0.891,0.625,0.802,0.783,3.92,2.04,0.878,0.72,2.1
ATCGAAAGGCCGTGAGGTGAGTATACAGAAAGGC,0.424,0.135,-0.0346,-0.0132,-0.426,0.369,0.827,0.177,0.199,-0.0286,-0.822,0.492,0.487,1.17,-0.238,0.0278,-0.0636,0.885,0.0649,1.68
CGTCCAAGGTCAATGCTCGGTCAGTGAAAGCATT,5.98,5.55,2.7,4.04,0.788,5,3.34,3.99,1.61,2.79,3.28,3.36,-0.42,-0.828,2.78,3.93,0.774,5.12,0.202,5.11
AGAATGAGGTTAAGACCAGGGAAACAGAATACAT,2.32,1.88,-0.015,1.61,-0.233,3.48,2.1,2.15,0.945,1.71,2.74,2.42,1.4,1.16,0.773,1.03,0.319,1.92,0.687,1.85
GCTTGTAGATCAGGGTTAAGAAAGACTAAGCTAA,0.433,0.899,-0.568,0.723,-0.466,1.55,0.746,1.1,0.497,0.871,0.93,0.657,-0.0573,-0.809,0.18,0.366,-0.121,0.69,-0.311,0.352
GCGACTGGGGTAAAGCAGGTTACCATAAGGTTGG,0.315,0.949,-0.396,0.852,-0.819,1.66,0.941,1.19,0.0678,0.64,3.33,2.74,-0.328,-0.991,-0.0118,0.651,-0.238,0.955,-0.412,0.44
CCAGACAGGTGGAAGGTAACTCAGTCTGGTACGC,-0.299,-0.335,-0.385,-0.402,-0.752,0.13,0.719,1.5,-0.203,0.663,-0.367,-0.196,-1.35,-1.42,0.35,-0.242,-0.0179,-0.223,0.246,-0.313
AGAATGAGGTTGTTAAGATCAGGGAATTGCGGTC,0.00995,0.0148,-0.0695,-0.0376,-0.0779,0.298,0.171,0.206,-0.197,-0.0831,0.255,-0.103,-0.954,-0.016,0.112,0.362,0.179,0.0989,-0.0651,0.173
CGTCCAAGGTCAGACAGGTCAGTGAATGCCGAGT,5.43,4.15,1.39,3.43,0.134,4.25,2.72,3.38,0.54,1.85,2.43,2.79,-0.527,-0.665,2.82,4.38,6.4,4.28,0.847,4.93
GCATATTGGTAATACAAGGTGAAAGTCCGATTGT,0.142,-0.00547,0.127,0.0375,-0.19,0.519,0.364,0.443,0.33,0.00917,0.078,0.938,1.13,0.842,0.326,0.0953,0.0473,0.645,-0.0157,0.266
CGTCCAAGGTCATAGGAGGTCAGTTAAGACAGAT,7.74,7.74,5.66,6.32,1.11,5.68,5.84,5.96,2.29,4.5,3.03,4.5,0.532,0.526,3.95,6.47,4.13,5.73,1.43,5.36
CCTTACGGGTCACTGACAGGTTAGAGCATTTGGA,5.51,3.9,0.227,3.04,-0.348,5.19,4.35,4.64,1.58,3.02,3.5,3.63,0.322,-0.672,2.02,3.32,-0.369,4.51,0.501,3.95
CAAACTAGGCCAAAGGTCAAAGTCGAGCCAACCA,6.1,5.86,4.2,5.75,2.08,7.88,12.3,10.6,11,11.5,7.14,7.78,2.58,1.59,2.88,5.56,0.846,6.35,0.602,5.26
AATCCAGGGTCATCGTAGGCCAGAGTACGCACAG,7.58,6.18,1.65,4.8,0.807,5.75,6.7,6.07,3.18,4.59,2.54,4.33,1.57,0.689,2.41,5.14,0.854,5.49,1.2,4.32

# From the supplement of paper PMC6555819
